In the library only some 6% were active in any assay of this set; here they are far more common.
D1 PAM = enhances dopamine response at the human D1 receptor. HEK293 TREx D1 cells, calcium flux, dopamine EC20 potentiation. potentiation, % at 10 µM. actives 0.036% (n = 360,000); in the data active = potentiation above about 30%; also: 0% is about no effect
Target sequence (P21728 whole entry, looked up): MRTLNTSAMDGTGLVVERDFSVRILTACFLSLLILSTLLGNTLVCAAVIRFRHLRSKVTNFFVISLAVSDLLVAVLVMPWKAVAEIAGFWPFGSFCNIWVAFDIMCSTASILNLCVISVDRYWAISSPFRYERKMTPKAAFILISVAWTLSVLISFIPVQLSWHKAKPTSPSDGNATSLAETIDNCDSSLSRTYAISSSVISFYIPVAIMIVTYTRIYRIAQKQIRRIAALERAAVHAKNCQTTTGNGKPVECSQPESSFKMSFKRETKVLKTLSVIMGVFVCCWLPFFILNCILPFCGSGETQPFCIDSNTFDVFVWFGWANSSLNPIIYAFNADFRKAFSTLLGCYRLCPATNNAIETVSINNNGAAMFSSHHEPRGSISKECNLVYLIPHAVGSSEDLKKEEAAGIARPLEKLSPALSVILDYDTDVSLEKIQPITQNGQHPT
D1 agonist = agonists of human D1 dopamine receptor | P21728 | AID 504660 | HEK293 T-REx D1 cells, calcium flux, agonist mode | activation, % at 2 µM | actives 1% (n = 360,000); in the data active = activation above about 30%; also: 0% is about no effect
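Agonism was scored from calcium flux recorded over 180 s (1 read/s) after pintool compound addition, following a 10-cycle baseline. Cells were inducible force-coupled HEK293 TREx D1, plated overnight at 30 C and loaded with no-wash calcium dye.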
DRD3 antagonist = blocks the human D3 dopamine receptor. P35462. D3R cells, DiscoveRx beta-arrestin luminescence, antagonist mode; active compounds read low. max response, negative = inhibition, %. actives 2.5% (n = 360,000). AID 652054; in the data active = max response below about -50%; inconclusive = no clear call, values can overlap the other calls; also: % is scaled to controls: 0 for no effect and ±100 for the full control effect
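Cells plated overnight at 1500 cells/well, then exposed to library compounds with dopamine controls for 90 minutes at 37 degrees C. DiscoveRx reagent added for 30–60 minutes at room temperature; luminescence read, quantitative HTS format.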
D1 antag = antagonists of human D1 dopamine receptor | HEK293 TREx D1 cells, calcium flux, dopamine EC80; active compounds read low | activity change, negative = inhibition, % at 10 µM | actives 3.2% (n = 360,000) | AID 504652; in the data active = activity change below about -30%; also: % is scaled to controls: 0 for no effect and ±100 for the full control effect
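Compound effects on dopamine-evoked calcium signalling were measured in tetracycline-induced HEK293 Trex D1 cells. Dopamine at EC80 followed a 180 s compound pre-read, and fluorescence was tracked kinetically for 180 s more.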
BCR signal inh = inhibitors of chronic active B-cell receptor signaling | actives 0.05% (n = 340,000) | Potency, µM (highest dose often 46.1 µM), without a hit: at the top dose activity change, negative = inhibition, usual class: inhibitors | AID 493014 | ABC-DLBCL IkBa-CBG/CBR reporter, luminescence ratio, 4 h; active = well fitted inhibition curve with a large enough effect in the signal ratio, with a control signal flat, not every such curve was filed as active; inconclusive = small, poorly fitted or top-dose-only effect, or effect the other way, or a change in a side signal; the % refers to the signal ratio;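 also: potency is read from the fitted curve at half-maximal effect; plate controls were basal doxycycline-induced cells for no effect and cells given 10 µM MG132 for full effect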
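Cell line TMD8 (human ABC DLBCL), stably expressing tet-inducible CBG68-IkBa fusion and CBR; IMDM/0.5% FBS; cpd up to 46 uM; dox induction, 4 h, 37C/5% CO2; dual luminescence; green/red ratio; MG132 control.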
D3 ag = D3 dopamine receptor (human) agonism; P35462; D3R DiscoveRx beta-arrestin cells, luminescence, 90 min; max activation, %; actives 0.58% (n = 410,000); in the data active = max activation above about 30%; also: 0% is about no effect
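Agonist-mode cell screen: cells plated at 1500/well and incubated overnight at 37 °C, then exposed to library compounds for 90 min at 37 °C. Detection reagent was added for 30–60 min at room temperature, and luminescence was read.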
Active calls of the source: *; ? = inconclusive; / = no result shown.

SMILES	D1 PAM	D1 agonist	DRD3 antagonist	D1 antag	BCR signal inh	D3 ag
O=C(Nc1ccc(F)cc1)C(c1ccncc1)N1CCN(c2cccc(C(F)(F)F)n2)CC1 (stereo not given)	/	/	22.0	/	/	7.0
Cn1c2ccccc2c(=O)c2c(=O)n(C3CCCCC3)c(-c3ccco3)nc21	-9.1	105.8*	-18.8	-3.5	-9.3%	-14.1
COc1ccc(C(CNC(=O)c2ccc(-c3nc4ccccc4s3)o2)N2CCCC2)cc1 (stereo not given)	9.8	2.0	-83.4*	-0.6	-2.2%	-19.7
Cn1c(=O)oc2cc(S(=O)(=O)Nc3ccc(Cl)cc3)ccc21	6.1	2.0	2.4	4.5	-0.9%	0.7
COc1ccc(/C=C/C(=O)c2ccccc2)cc1Cn1nnc2ccccc21	-2.0	3.2	5.1	-30.7*	?	-3.2
Cc1ccc(C(=O)c2c3ccccc3[n+]([O-])n2[C@@H](C)C(N)=O)cc1	2.6	-1.4	-64.4*	1.4	-20.8%	-16.3
CCc1ccc(S(=O)(=O)Nc2ccc3c(c2)sc(=O)n3C)cc1	-2.8	7.6	/	-13.4	/	-9.0
O=C(NCCN1CCOCC1)c1cccc(Cl)c1	-3.6	2.5	1.8	-13.8	-7.7%	-4.8
COc1cc2oc(=O)cc(CN3CCN(c4ccccc4OC)CC3)c2cc1Cl	/	/	-50.0*	/	/	-1.4
CC(C)c1ccc(NC(=O)Cn2c(=O)n(CC3CCC(C(=O)NCCc4ccccc4)CC3)c(=O)c3ccccc32)cc1 (stereo not given)	-0.9	0.0	/	9.8	/	1.5
O=C(NC(c1ccccc1)c1cnccn1)C1CCN(CCCOc2ccccc2)CC1 (stereo not given)	/	/	0.7	/	/	-22.2
O=C(CCc1nc(-c2ccccc2F)no1)NCc1ccco1	0.1	1.3	-87.9*	9.8	4.9%	1.0
O=C(Cn1c(S(=O)(=O)Cc2ccccc2)nc2ccccc21)N1CCCCC1	/	3.7	-13.4	-35.3*	8.3%	-10.7
Cc1cc2oc(=O)cc(CN3CCN(Cc4ccccc4)CC3)c2cc1Cl	1.0	5.9	?	-0.9	5.2%	-15.2
O=C(O)c1cccc(S(=O)(=O)N2CCN(S(=O)(=O)c3ccc4c(c3)OCCO4)CC2)c1	14.0	0.1	/	-10.6	/	/
CCCOc1ccc(C(=O)Nc2ccc(Cl)cn2)cc1	-4.0	-0.2	3.4	-49.8*	?	0.5
COc1ccc([C@H]2CC(=O)C=C(c3cccc(OC)c3)C2)cc1	-1.2	2.2	-5.5	-15.0	-1.0%	-9.3
Cc1c(C)n(Cc2ccc(F)cc2)c2ccc(C(=O)NCCN3CCOCC3)cc12	-18.8	5.8	1.2	-30.0*	11.0%	-1.5
NC(Cc1ccc(C(F)(F)F)cc1)c1csc(NC(=O)NCCc2ccccc2)n1 (stereo not given)	/	/	9.8	/	/	-4.7
Nn1cnc2c([nH]c3ccccc32)c1=O	-0.1	2.5	2.2	-31.9*	-0.4%	2.2
COc1ccc2c(Cl)c(C(=O)N/N=C/c3ccc4c(c3)OCO4)sc2c1	-7.3	2.9	5.9	12.8	-5.3%	2.9
COc1ccc([C@H]2CC(=O)C=C(c3ccc(F)cc3OCc3ccccc3)C2)cc1OC	2.8	8.4	115.8	0.3	-0.4%	73.4*
CN(C)C(=S)SC(=S)N(C)C	/	/	/	/	/	1.3
Cc1ccc(NC(=O)c2cnn(-c3ccccc3)c2C)c(C)c1	-7.5	6.7	15.2	-58.0*	2.6%	8.5
CC(=O)Nc1ccc(Sc2ncccc2C(=O)Nc2ccc(F)cc2)cn1	1.6	98.6*	20.0	3.0	?	-3.7
SMILES	D1 PAM	D1 agonist	DRD3 antagonist	D1 antag	BCR signal inh	D3 ag
CN(C)c1ccc(CNC(=O)CN(C)S(=O)(=O)c2cccc3cccnc23)cc1	/	0.0	17.9	-66.0*	-24.8%	4.9
O=C(CCS(=O)(=O)c1ccccc1F)Nc1ccc(N2CCN(Cc3ccccc3)CC2)cc1	-15.3	8.4	1.7	-39.0*	-2.8%	0.0
CN(C)c1ccc(CC(=O)N2CCCC(c3cc(C(=O)Nc4ccc(F)c(Cl)c4)no3)C2)cc1 (stereo not given)	/	/	-17.0	/	/	-8.0
COC1[C@@H](O[C@@H]2O[C@H](C)[C@@H](O[C@H]3C[C@@](C)(O)[C@H](OC(=O)CC(C)C)[C@H](C)O3)[C@H](N(C)C)[C@H]2O)[C@@H](CC=O)C[C@@H](C)[C@@H](O)/C=C/C=C/C[C@@H](C)OC(=O)C[C@H]1OC(C)=O (stereo not given in full)	/	/	/	/	/	6.0
OC[C@@H]1CN(Cc2ccco2)C[C@H](n2cnc3c(N4CCN(c5ccccc5)CC4)ncnc32)O1	/	/	2.2	/	/	5.7
COc1ccc(OC)c(-c2cc(C(=O)Nc3c(C)nn(Cc4ccccc4)c3C)no2)c1	0.7	4.0	22.7	-43.6*	?	35.5*
O=C1OC(c2ccccc2)/C(=C(/O)c2ccc(Cl)cc2)C1=O (stereo not given)	-2.5	7.6	-61.9*	-0.9	?	-5.0
O=C1NC[C@H](Cc2ccccc2)N(CC2CCN(CCC34CC5CC(CC(C5)C3)C4)CC2)C1=O	/	/	0.0	/	/	-42.7
N#Cc1c(-c2ccc(C(F)(F)F)cc2)cc(-c2ccccc2)[nH]c1=S	-5.5	0.7	-8.6	-30.9*	-0.2%	5.7
CC(=O)N1C[C@H]2CON(C)[C@H]2C[C@H]1c1ccccc1	/	/	15.5	/	/	0.1
COc1ccc(CCNC(=O)CCCn2c(=O)c3ccccc3n(Cc3ccccc3C)c2=O)cc1OC	2.8	-0.9	/	-32.8*	/	3.9
CCN(c1ccc(N=Cc2c(O)n(Cc3ccc(OC)cc3)c(=O)c3ccccc23)cc1)C(C)C	4.8	57.5*	-10.9	-1.1	-18.2%	-1.9
CCOc1ccccc1N1CCN(Cc2cccc(OC)c2OC)CC1	-7.0	8.5	-88.5*	3.5	2.1%	-2.3
COc1ccc(CN2C3CCC2CC(NC(=O)c2cc(OC)c(OC)c(OC)c2)C3)cc1 (stereo not given)	-4.3	0.6	-66.4*	10.3	4.9%	-25.4
CC1(C)CC(NC(=O)CSc2ccccc2)CC(C)(C)N1	-1.1	1.5	-7.5	-34.4*	1.0%	4.2
O=[S+]([O-])(c1ccc2c(c1)OCCO2)N1CCN([S+](=O)([O-])c2ccc(F)cc2Cl)CC1	4.0	6.3	/	-19.5	/	/
Cc1ccc(OC(=O)c2cc(-c3ccc4c(c3)OCCO4)on2)cc1C	-1.3	5.1	/	-7.2	/	4.5
COc1ccccc1NC(=S)N(CCN1CCOCC1)Cc1ccccc1F	-2.3	1.5	3.9	4.5	5.6%	1.4
COC(=O)c1ccccc1NC(=O)c1ccc(F)cc1F	-6.5	11.8	/	1.8	/	/
COc1cc(NC(=O)c2cnc3c(-c4ccc(F)cc4)c(C)nn3c2C)cc(OC)c1	-1.1	1.4	/	-3.8	/	6.2
Cc1cc(C(F)(F)F)n2ncc(C(=O)O)c2n1	/	4.4	13.0	-31.0*	-6.4%	1.7
C=CCN1c2ccccc2[C@]23C[C@@H](C(=O)OC)N(C(=O)C4CCC4)C2=NC(C(=O)OC)=C(C(=O)OC)[C@H]13	-0.7	6.0	0.2	-19.7	0.0%	-18.6

Screening data (PubChem)
